The source of these data is PubChem BioAssay AID1508625 (Wald Lab, School of Medicine, Case Western Reserve …, 2021).

This assay in a line: enhancers of NK cell killing of ovarian tumor cells, primary screen, imaging, OVCAR3, primary NK cells, calcein-AM imaging (AID 1508625).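 Further: compound given to NK cells 16 h before adding targets at 1.5 to 1 ratio.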 Particulars: OVCAR3 lysis by primary NK cells, at 5 µM; z-score: measured here: robust Z-score, single-point normalisation.

Turning to `O=C(Nc1ccc(Cl)cc1)c1cc(S(=O)(=O)NC2CCCC2)ccc1F`, the corrected activity, negative = more killing is -2.8% and the z-score is -0.756.

Regarding `Cc1ccc(NC(=O)Cc2[nH]c3ccccc3c2Sc2ccccc2)cc1`, the corrected activity, negative = more killing is -1.55% and the z-score was -0.584.

Regarding `O=c1c2c(nc3c(-c4ccc(Cl)cc4)c(Cc4ccccc4)[nH]n13)CCC2`, the corrected activity, negative = more killing is -3.87% and the z-score is -2.

Regarding `COCc1cc(C)[nH]c(=O)c1C(=O)NC12CC3CC(CC(C3)C1)C2`, the corrected activity, negative = more killing was -5.27% and the z-score is -1.57.

As for `CCCn1c(C)nc2c(=O)oc3ccccc3c21`, the corrected activity, negative = more killing was 3.04% and the z-score was 0.943.

Take `O=C(COc1ccccc1Br)NN=Cc1ccccc1Br`: the corrected activity, negative = more killing is -7.58% and the z-score was -2.41.

In the case of `COc1cc(NC(=O)c2cc(Cl)cc(Cl)c2OC)ccc1NC(=O)c1ccccc1Cl`, the corrected activity, negative = more killing is -1.43% and the z-score was -0.797.

Consider `COc1ccccc1CNC(=O)C1CCN(S(=O)(=O)c2cccc3nonc23)CC1`, for which the corrected activity, negative = more killing is -5.24% and the z-score was -1.49.

For the compound `CSc1nnc2c(n1)OC(c1ccc(C(=O)O)cc1)Nc1ccccc1-2` (stereo unspecified), the corrected activity, negative = more killing is -1.74% and the z-score is -0.616.

Regarding `CCCC12CN3CC(C)(CN(C1)C31C(=O)Nc3ccc(Br)cc31)C2=O` (stereo unspecified), the corrected activity, negative = more killing is -2.13% and the z-score is -0.876.

For the compound `CC(=O)Oc1ccc(-c2nc3ccc(OC(C)=O)cc3c(=O)o2)cc1`, the corrected activity, negative = more killing is -3.33% and the z-score is -1.44.

In the case of `CCC1CCCCN1C(=O)c1cc2c(=O)n3ccccc3nc2s1` (stereo unspecified), the corrected activity, negative = more killing is -5.2% and the z-score is -1.47.

Regarding `Cc1ccc2cccnc2c1[N+](=O)[O-]`, the corrected activity, negative = more killing was -3.53% and the z-score was -0.744.

In the case of `COC(=O)c1ccc(CN2CCN3CCCC3C2C)cc1` (stereo unspecified), the corrected activity, negative = more killing was -3.15% and the z-score is -1.38.

Take `CCOc1ccc2cc(C3=NN(C(=O)CCC(=O)O)C(c4ccc(Br)cc4)C3)c(Cl)nc2c1` (stereo unspecified): the corrected activity, negative = more killing is -2.89% and the z-score is -1.55.

For the compound `COc1cc(OC)c(CNc2ccc(F)cc2C)cc1Br`, the corrected activity, negative = more killing is -7.05% and the z-score was -2.24.

As for `O=C(Nc1ccccc1C(=O)Nc1ccc(Br)cn1)c1ccccc1`, the corrected activity, negative = more killing is -6.2% and the z-score is -2.34.

As for `CC1CCC2C(=O)N(c3ccc(NCCc4ccccn4)c([N+](=O)[O-])c3)C(=O)C2C1` (stereo unspecified), the corrected activity, negative = more killing was -4.66% and the z-score is -1.69.

As for `Cc1ccc(N2CCN(c3ccc(N4C(=O)C5CCCCC5C4=O)cc3[N+](=O)[O-])CC2C)cc1` (stereo unspecified), the corrected activity, negative = more killing was -4.67% and the z-score was -1.7.

In the case of `CCSc1nnc(NC(=O)CSc2nc3c(c(=O)n2-c2ccccc2OC)SCC3)s1`, the corrected activity, negative = more killing was -4.89% and the z-score is -1.22.

With `Clc1ccc(CSc2ncnc3c2oc2ccccc23)cc1`, the corrected activity, negative = more killing was -4.09% and the z-score is -1.16.

`CC(C)NC1CCCc2c1[nH]c1ccc([N+](=O)[O-])cc21` (stereo unspecified): the corrected activity, negative = more killing was -0.558% and the z-score was -0.244.

With `O=[N+]([O-])c1cccc(CN2CCN3CCCC3C2C2CCCCC2)c1` (stereo unspecified), the corrected activity, negative = more killing is 0.41% and the z-score was 0.179.

Turning to `O=c1[nH]c2ccc(N=Cc3ccc(-c4ccc([N+](=O)[O-])cc4)o3)cc2[nH]1`, the corrected activity, negative = more killing was -0.571% and the z-score is -0.17.

In the case of `COCCNC(=O)c1cc2cc3ccc(Cl)cc3nc2o1`, the corrected activity, negative = more killing was -3.66% and the z-score was -0.897.

Consider `COc1cc(NS(=O)(=O)c2ccc(NC(=O)c3ccc(OC)c(OC)c3)cc2)ncn1`, for which the corrected activity, negative = more killing is -3.26% and the z-score is -1.01.

As for `CCOc1ccc(NC(=O)c2c(NCc3ccncc3)sc3c2CCCCC3)cc1`, the corrected activity, negative = more killing was -0.239% and the z-score is -0.0869.

As for `Cc1cc(N2CCN(C(=O)c3cccc(F)c3F)CC2)c(F)cc1[N+](=O)[O-]`, the corrected activity, negative = more killing was -4.4% and the z-score is -1.92.

Regarding `Cc1cc(C)cc(NC(=O)c2ccccc2OCC(=O)N2CCc3ccccc32)c1`, the corrected activity, negative = more killing is -2.33% and the z-score is -1.3.

With `O=C(CCn1c(=S)[nH]c2ccccc2c1=O)NCCc1ccc(Cl)cc1`, the corrected activity, negative = more killing is -2.39% and the z-score was -0.633.

As for `Brc1cccc(-c2nnc3sc(CN4CCOCC4)cn23)c1`, the corrected activity, negative = more killing is -6.12% and the z-score was -1.74.

As to `Cc1ccc2oc(-c3ccc(NC(=O)c4cccc(F)c4)c(C)c3)nc2c1`, the corrected activity, negative = more killing is -9.28% and the z-score was -3.29.

Consider `CC(=O)CC(O)(c1ccccc1)C(F)(F)F` (stereo unspecified), for which the corrected activity, negative = more killing was 0.173% and the z-score was 0.0551.

Take `COc1ccc(C(=O)Nc2ccc(-c3nc4cc(C)cc(C)c4o3)cc2)cc1OC`: the corrected activity, negative = more killing is 2.2% and the z-score is 0.681.

As to `CCCCOc1ccccc1C1NC(=O)NC(C)=C1C(=O)OCC(F)(F)F` (stereo unspecified), the corrected activity, negative = more killing is -3.61% and the z-score is -1.36.

Take `COC(=O)c1ccc(COC(=O)c2ccncc2)cc1`: the corrected activity, negative = more killing is -0.707% and the z-score was -0.393.

As for `O=C(Nc1ccc([N+](=O)[O-])cc1)c1cc2c(=O)n3ccccc3nc2s1`, the corrected activity, negative = more killing is -3.21% and the z-score was -0.91.

Consider `COc1ccc(C(=O)N2N=C(C3CCCCC3)CC2(O)C(F)(F)F)cc1OC` (stereo unspecified), for which the corrected activity, negative = more killing is -5.29% and the z-score is -1.58.

For `CSCCOC(=O)C1=C(C)NC(=O)NC1c1cccc([N+](=O)[O-])c1` (stereo unspecified), the corrected activity, negative = more killing was 0.214% and the z-score was 0.0664.

Turning to `O=C(Nc1cc2c(cc1C(=O)c1ccc(Br)cc1)OCCO2)c1ccc(Cl)cc1`, the corrected activity, negative = more killing is -4.2% and the z-score was -1.3.

On to `CCOc1ccccc1C=Nc1ccc(Cl)cc1Cl`, for which the corrected activity, negative = more killing is -4.37% and the z-score was -1.86.

Take `COc1ccccc1CNCc1ccccn1`: the corrected activity, negative = more killing is -2.41% and the z-score is -0.766.

Consider `COc1ccc(NC(=O)c2coc(=O)c3ccccc23)cc1Cl`, for which the corrected activity, negative = more killing was -3.91% and the z-score is -1.24.

As to `O=C(Nc1ccccc1[N+](=O)[O-])C12CC3CC(CC(C3)C1)C2`, the corrected activity, negative = more killing was -1.55% and the z-score was -0.55.

With `CC(=O)N1CCc2[nH]c3ccccc3c2C1`, the corrected activity, negative = more killing is -1.79% and the z-score was -0.676.

Take `O=c1c(=Nc2ccccc2O)c(=O)c2ccccc12`: the corrected activity, negative = more killing is -2.51% and the z-score was -0.945.

On to `COC(=O)c1ccc(C=NN2CCN(c3ccccn3)CC2)cc1`, for which the corrected activity, negative = more killing is -4.57% and the z-score is -2.

For the compound `CCCn1cnc2sc(C(=O)Nc3ccc(Oc4ccc5c(c4)C(=O)N(c4ccc6c(c4)OCO6)C5=O)cc3)c(C)c2c1=O`, the corrected activity, negative = more killing is -4.94% and the z-score is -1.8.
